Laboratory results taken from ChEMBL document CHEMBL1201862, “PubChem BioAssay data set” (2004).
Potency and affinity values are given separately.

Assay: A High Throughput Confirmatory Assay used to Identify Novel Compounds that Inhibit Mycobacterium Tuberculosis in the absence of Glycerol using Purified and Synthesized Compounds (4).
Type: functional

For `Cc1cc(Br)ccc1NC(=O)c1cnc(N2CCN(c3ccccn3)CC2)c2ccccc12`, which IC90 is on record?
Its IC90 is > 51.1 µM (active).
